According to ChEMBL document CHEMBL1157539, “Thousands of chemical starting points for antimalarial lead identification” (Nature, 2010):

Key:
Type in all cases: functional
Plasmodium falciparum [1] = test: GSK_TCMDC: Inhibition of Plasmodium falciparum 3D7 in whole red blood cells, using parasite LDH activity as an index of growth. Test compounds present at 2uM
Plasmodium falciparum [2] = test: GSK_TCMDC: Inhibition of Plasmodium falciparum Dd2 in whole red blood cells, using parasite LDH activity as an index of growth. Test compounds present at 2uM
HepG2 = test: GSK_TCMDC: Percent inhibition of human HepG2 cell line. Test compounds present at 10uM.

## CCn1ccc2c(N3CCCS3(=O)=O)cc(C(=O)N[C@@H](Cc3ccccc3)[C@H](O)CNC(C)(C)c3cccc(OC)c3)cc21
Plasmodium falciparum [1]
  Inhibition: 99%
Plasmodium falciparum [2]
  Inhibition: 98%
HepG2
  Inhibition: 20%

## CCC(C)NC(=O)CN1CN(c2ccccc2)C2(CCN(C(=O)c3ccc(C(C)(C)C)cc3)CC2)C1=O (stereo unspecified)
Plasmodium falciparum [1]
  Inhibition: 100%
Plasmodium falciparum [2]
  Inhibition: 100%
HepG2
  Inhibition: 0%

## O=C(Nc1cccc(-c2cccc(-c3nc4cc(C(F)(F)F)ccc4[nH]3)c2)c1)c1csnn1
Plasmodium falciparum [1]
  Inhibition: 99%
Plasmodium falciparum [2]
  Inhibition: 37%
HepG2
  Inhibition: 45%

## CCN(CC)CCCN(C(=O)Nc1c(Cl)cncc1Cl)c1nc(-c2ccc(F)cc2)cs1
Plasmodium falciparum [1]
  Inhibition: 100%
Plasmodium falciparum [2]
  Inhibition: 93%
HepG2
  Inhibition: 37%

## Oc1ccc(-c2ccccc2)cc1CN1CCCCCC1
Plasmodium falciparum [1]
  Inhibition: 95%
Plasmodium falciparum [2]
  Inhibition: 85%
HepG2
  Inhibition: 6%

## O=C(Nc1ccc(Cl)c(C(F)(F)F)c1)N[C@H]1CCN(CCCCCNC(=O)C2CC2c2ccc(Cl)c(Cl)c2)C1 (stereo partly specified)
Plasmodium falciparum [1]
  Inhibition: 94%
Plasmodium falciparum [2]
  Inhibition: 0%
HepG2
  Inhibition: 39%

## CC[C@H]1CN2CCc3c([nH]c4ccccc34)[C@@H]2C[C@@H]1CC1c2cc(OC)c(OC)cc2CCN1C.Cl (stereo partly specified)
Plasmodium falciparum [1]
  Inhibition: 85%
Plasmodium falciparum [2]
  Inhibition: 45%
HepG2
  Inhibition: 31%

## O=C(NCCCCN1CCC2c3cccc(O)c3CCC21)c1ccc(-c2ccccc2)cc1 (stereo unspecified)
Plasmodium falciparum [1]
  Inhibition: 81%
Plasmodium falciparum [2]
  Inhibition: 50%
HepG2
  Inhibition: 23%

## Cc1cc(N2CCCC2)nc(Nc2ccc(NC(=O)c3ccccc3F)cc2)n1
Plasmodium falciparum [1]
  Inhibition: 98%
Plasmodium falciparum [2]
  Inhibition: 44%
HepG2
  Inhibition: 36%

## CCN(CC)CCCOc1ccc(Nc2nccc(-c3c(-c4cccc(NC(=O)c5c(F)cccc5F)c4)nn4ccccc34)n2)cc1F
Plasmodium falciparum [1]
  Inhibition: 100%
Plasmodium falciparum [2]
  Inhibition: 99%
HepG2
  Inhibition: 86%

## COc1ccc(NC(=O)Nc2nc(-c3ccc(Cl)c(C)c3)cs2)cc1N1CCN(C)CC1.Cl
Plasmodium falciparum [1]
  Inhibition: 99%
Plasmodium falciparum [2]
  Inhibition: 89%
HepG2
  Inhibition: 9%

## CN(CCN)Cc1cccc(-c2ccc(-c3nc4cc(C(F)(F)F)ccc4[nH]3)s2)c1.O=C(O)C(F)(F)F
Plasmodium falciparum [1]
  Inhibition: 100%
Plasmodium falciparum [2]
  Inhibition: 92%
HepG2
  Inhibition: 27%

## O=C(Nc1ccc(Cn2nc(Cl)c(N3CCNCC3)cc2=O)cc1)Nc1ccc(-c2ccccc2)cc1.O=C(O)C(F)(F)F
Plasmodium falciparum [1]
  Inhibition: 97%
Plasmodium falciparum [2]
  Inhibition: 49%
HepG2
  Inhibition: 99%

## CC(O)C1CCCCN1C(=O)c1ccc(-c2ccc(-c3nc4ccccc4[nH]3)s2)cc1 (stereo unspecified)
Plasmodium falciparum [1]
  Inhibition: 100%
Plasmodium falciparum [2]
  Inhibition: 98%
HepG2
  Inhibition: 33%

## O=C(Nc1ccc(C(F)(F)F)cc1)NC1CCN(CCCCCNC(=O)C2CC2c2ccc(Cl)c(Cl)c2)CC1 (stereo unspecified)
Plasmodium falciparum [1]
  Inhibition: 100%
Plasmodium falciparum [2]
  Inhibition: 45%
HepG2
  Inhibition: 41%

## Cc1cc(-c2ccnc(Nc3cccc(C#N)c3)n2)cc(C)c1O
Plasmodium falciparum [1]
  Inhibition: 88%
Plasmodium falciparum [2]
  Inhibition: 54%
HepG2
  Inhibition: 50%

## CN(C(=O)/C=C/c1cc(C(F)(F)F)ccc1F)C1CCN(CCCCCNC(=O)/C=C/c2ccc(Cl)c(Cl)c2)CC1
Plasmodium falciparum [1]
  Inhibition: 100%
Plasmodium falciparum [2]
  Inhibition: 68%
HepG2
  Inhibition: 71%

## CCOC(=O)CNC(=O)N1CCN(C(=O)NCC(=O)OCC)CC1
Plasmodium falciparum [1]
  Inhibition: 93%
Plasmodium falciparum [2]
  Inhibition: 0%
HepG2
  Inhibition: 0%

## O=C(C=Cc1ccc(Cl)c(Cl)c1)NCCCCCN1CCCC(CCCNS(=O)(=O)c2ccc(Br)cc2)C1 (stereo unspecified)
Plasmodium falciparum [1]
  Inhibition: 88%
Plasmodium falciparum [2]
  Inhibition: 5%
HepG2
  Inhibition: 43%

## O=C(/C=C/c1c[nH]c2ccccc12)NCCCCCN1CCC(c2c[nH]c3ccccc23)CC1
Plasmodium falciparum [1]
  Inhibition: 96%
Plasmodium falciparum [2]
  Inhibition: 0%
HepG2
  Inhibition: 20%

## Cc1cc(C)c2oc(-c3cccc(NC(=O)c4ccc([N+](=O)[O-])o4)c3C)nc2c1
Plasmodium falciparum [1]
  Inhibition: 90%
Plasmodium falciparum [2]
  Inhibition: 67%
HepG2
  Inhibition: 0%

## Cl.N#Cc1cccc(NC(=O)Nc2ccc3c(c2)CCN(C2CCC2)CC3)c1
Plasmodium falciparum [1]
  Inhibition: 91%
Plasmodium falciparum [2]
  Inhibition: 26%
HepG2
  Inhibition: 22%

## COc1ccc2c(NN=Cc3ccc(F)cc3)ccnc2c1
Plasmodium falciparum [1]
  Inhibition: 100%
Plasmodium falciparum [2]
  Inhibition: 99%
HepG2
  Inhibition: 14%

## CCc1ccc(C2CCN(CCCCNC(=O)c3ccc(-c4ccc(Cl)cc4)cc3)CC2)c(O)c1
Plasmodium falciparum [1]
  Inhibition: 100%
Plasmodium falciparum [2]
  Inhibition: 99%
HepG2
  Inhibition: 48%

## FC(F)(F)c1cccc(Nc2nc(-n3ccnc3)nc(-n3ccnc3)n2)c1
Plasmodium falciparum [1]
  Inhibition: 97%
Plasmodium falciparum [2]
  Inhibition: 9%
HepG2
  Inhibition: 5%

## COc1cc2nc(N3CCC(CNC(=O)c4ccc(-c5ccc(C(F)(F)F)cc5)cc4)CC3)nc(N)c2cc1OC
Plasmodium falciparum [1]
  Inhibition: 100%
Plasmodium falciparum [2]
  Inhibition: 100%
HepG2
  Inhibition: 94%

## Cc1ccc(-c2ccn(Cc3cccc(OCc4ccccc4)c3)n2)cn1.Cc1ccc(-c2ccnn2Cc2cccc(OCc3ccccc3)c2)cn1
Plasmodium falciparum [1]
  Inhibition: 82%
Plasmodium falciparum [2]
  Inhibition: 64%
HepG2
  Inhibition: 0%
